Assay results taken from the supplement of paper PMC8866396.
± gives the standard deviation of the averaged measurements.

Key:
IL-6-GFP PC-9GR = test: cell viability (CCK-8 OD) relative to DMSO control (fraction of control); higher = more viable cells; conditions: compound concentration: 10 uM; treatment time: 48 h
Summary of the method: (§1)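 PC-9 and PC-9GR lung cancer cells carrying a lentiviral construct that overexpresses IL-6-GFP were seeded in 96-well plates at 3000 cells/well. Every compound in a purchased 510-compound library was applied at a final 10 μM for 48 h, and a parallel set of plates was kept for GFP imaging. Cell viability was read by CCK-8 absorbance, taking each well's optical density as a ratio to the vehicle control well. Two independent replicates were run.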

IL-6-GFP PC-9 = test: as above; conditions: compound concentration: 10 uM; treatment time: 48 h
Summary of the method: as §1

| Structure (SMILES) | cell viability (IL-6-GFP PC-9GR) | cell viability (IL-6-GFP PC-9) |
| --- | --- | --- |
| CC(=O)OC1(C(C)=O)CCC2C3C=C(C)C4=CC(=O)CCC4(C)C3CCC21C (stereo unspecified) [Megestrol Acetate] | 1.22 ± 0.09 | 1.13 ± 0.1 |
| Cc1nnc(C(=O)NC(C)(C)c2nc(C(=O)NCc3ccc(F)cc3)c(O)c(=O)n2C)o1 [Raltegravir (MK-0518)] | 1.21 ± 0.063 | 1.39 ± 0.3 |
| CC1=C(CC(=O)O)c2cc(F)ccc2/C1=C\c1ccc(S(C)=O)cc1 (stereo unspecified) [Sulindac] | 1.12 ± 0.075 | 0.821 ± 0.32 |
| C=CC1CN2CCC1CC2C(O)c1ccnc2ccc(OC)cc12.Cl.O.O (stereo unspecified) [Quinine HCl Dihydrate] | 1.2 ± 0.21 | 1.19 ± 0.04 |
| COC(=O)NC(C(=O)N1CCCC1c1ncc(-c2ccc3c(c2)OC(c2ccccc2)n2c-3cc3cc(-c4cnc(C5CCCN5C(=O)C(NC(=O)OC)C(C)C)[nH]4)ccc32)[nH]1)C(C)C (stereo unspecified) [Elbasvir] | 0.497 ± 0.03 | 0.809 ± 0.035 |
| COc1ccc2cc(CCC(C)=O)ccc2c1 [Nabumetone] | 1.29 ± 0.24 | 1.11 ± 0.13 |
| COC1=C(OC)C(=O)C(CCCCCCCCCCO)=C(C)C1=O [Idebenone] | 1.12 ± 0.088 | 0.816 ± 0.0099 |
| CC1(C)OC2CC3C4CCC5=CC(=O)C=CC5(C)C4(F)C(O)CC3(C)C2(C(=O)CO)O1 (stereo unspecified) [Triamcinolone Acetonide] | 1.15 ± 0.023 | 0.9016 ± 0.0065 |
| O=C(CCCc1ccccc1)[O][Na] [Sodium Phenylbutyrate] | 0.51 ± 0.067 | 0.0369 ± 0.035 |
| CC1CC2C3CCC4=CC(=O)C=CC4(C)C3(F)C(O)CC2(C)C1C(=O)CO (stereo unspecified) [Desoximetasone] | 0.815 ± 0.23 | 1.08 ± 0.093 |
| C=CC(=O)Nc1cccc(Oc2nc(Nc3ccc(N4CCN(C)CC4)cc3)nc3ccsc23)c1 | 0.393 ± 0.19 | 0.465 ± 0.07 |
| CC(=O)C1CCC2C3CC(C)C4=CC(=O)CCC4(C)C3C(O)CC12C (stereo unspecified) [Medrysone] | 0.958 ± 0.024 | 1.15 ± 0.051 |
| NC(=O)Cc1cccc(C(=O)c2ccccc2)c1N [Nepafenac] | 1.07 ± 0.029 | 0.958 ± 0.1 |
| Cc1ccc(-c2ncc(Cl)cc2-c2ccc(S(C)(=O)=O)cc2)cn1 [Etoricoxib] | 0.855 ± 0.092 | 1.21 ± 0.029 |
| Cc1ccc(C(C)C)cc2c(C)ccc1-2 [Guaiazulene] | 0.98 ± 0.15 | 0.275 ± 0.37 |
| CC(Oc1cc(-c2cnn(C3CCNCC3)c2)cnc1N)c1c(Cl)ccc(F)c1Cl [(S)-crizotinib] | 0.458 ± 0.15 | 0.756 ± 0.12 |
| OCC1OC(c2ccc(Cl)c(Cc3ccc(OC4CCOC4)cc3)c2)C(O)C(O)C1O (stereo unspecified) | 1.05 ± 0.13 | 0.905 ± 0.058 |
| O=NN(CCCl)C(=O)NC1CCCCC1 [Lomustine] | 1.05 ± 0.07 | 0.9506 ± 0.0079 |
| COc1cc(Nc2c(C#N)cnc3cc(OCCCN4CCN(C)CC4)c(OC)cc23)c(Cl)cc1Cl [Bosutinib (SKI-606)] | 0.448 ± 0.011 | 0.429 ± 0.064 |
| O.O.O=C([O-])CCNC(=O)c1ccc(N=Nc2ccc(O)c(C(=O)[O-])c2)cc1.[Na+].[Na+] [Balsalazide disodium] | 1.24 ± 0.25 | 1.34 ± 0.11 |
| COc1ccc(-c2ccc3cc(C(=O)O)ccc3c2)cc1C12CC3CC(CC(C3)C1)C2 [Adapalene] | 1.15 ± 0.15 | 0.765 ± 0.3 |
| COC(=O)NC(C(=O)N1CCCC1c1ncc(-c2ccc(-c3ccc(-c4cnc(C5CCCN5C(=O)C(NC(=O)OC)C(C)C)[nH]4)cc3)cc2)[nH]1)C(C)C (stereo unspecified) | 1.41 ± 0.14 | 1.18 ± 0.11 |
| CCOC(=O)C(CCc1ccccc1)NC1CSC(c2cccs2)CN(CC(=O)O)C1=O (stereo unspecified) [Temocapril] | 0.726 ± 0.078 | 1.14 ± 0.099 |
| Oc1ccc(/C=C/c2cc(O)cc(O)c2)cc1 [Resveratrol] | 1.38 ± 0.065 | 1.37 ± 0.064 |
| CCC(c1ccc(O)cc1)C(CC)c1ccc(O)cc1 (stereo unspecified) [Hexestrol] | 1.28 ± 0.31 | 1.16 ± 0.15 |
| CNC(=O)c1cc(Oc2ccc(NC(=O)Nc3ccc(Cl)c(C(F)(F)F)c3)cc2)ccn1.Cc1ccc(S(=O)(=O)O)cc1 [Sorafenib Tosylate] | 0.85 ± 0.18 | 0.524 ± 0.017 |
| COC1OC2OC3(C)CCC4C(C)CCC(C1C)C24OO3 (stereo unspecified) [Artemether] | 1.29 ± 0.17 | 1.29 ± 0.052 |
| CC1CC2C3CCC4=CC(=O)C=CC4(C)C3C(=O)CC2(C)C1(O)C(=O)CO (stereo unspecified) [Meprednisone] | 1.25 ± 0.14 | 1.46 ± 0.35 |
